Assay [1] is described as follows: Quantitative High-Throughput drug screen in 47 multiple myeloma cell lines against the NCATS MIPE library collection: Delta47_JCRB cell viability assay (AID 1918925; also: nearly all actives have a fitted effect of over 45% in size; also: potency is read from the fitted curve at half-maximal effect). The essentials: (§1)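 CellTiter-Glo luminescence (ATP) after 48 h compound exposure, 37C/5% CO2; 500 cells/well; MIPE 4.0 approved/investigational drugs pinned in; DMSO = 100%, media only = 0% viability.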

Assay [2] in a line: Quantitative High-Throughput drug screen in 47 multiple myeloma cell lines against the NCATS MIPE library collection: AMO1_DSMZ cell viability assay (AID 1918927; also: nearly all actives have a fitted effect of over 30% in size; also: potency is read from the fitted curve at half-maximal effect). In a few lines:
as §1

Assay [3] in a line: Quantitative High-Throughput drug screen in 47 multiple myeloma cell lines against the NCATS MIPE library collection: ARP1_JJKsccF8 cell viability assay (AID 1918928; also: nearly all actives have a fitted effect of over 40% in size; also: potency is read from the fitted curve at half-maximal effect). In a few lines:
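Cell viability inhibition in this qHTS is measured via ATP content (CellTiter-Glo) after 48 h drug exposure at 37 °C. Wells hold 500 cells; DMSO-treated wells define 100% and medium-only wells 0%.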

A short description of assay [4]: Quantitative High-Throughput drug screen in 47 multiple myeloma cell lines against the NCATS MIPE library collection: Karpas620_DSMZ cell viability assay (AID 1918959). Also: nearly all actives have a fitted effect of over 30% in size. Also: potency is read from the fitted curve at half-maximal effect. The essentials: (§2)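 Steps: seed 500 cells per well; pin-transfer MIPE 4.0 library; incubate 48 h at 37C, 5% CO2, humidified; add CellTiter-Glo, 5 min room temperature; read luminescence.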
The nature of assay [5]: Quantitative High-Throughput drug screen in 47 multiple myeloma cell lines against the NCATS MIPE library collection: FR4_PLB cell viability assay (AID 1918924; also: nearly all actives have a fitted effect of over 35% in size; also: potency is read from the fitted curve at half-maximal effect). In a few lines:
as §2

In assay [6] the target is Luciferin 4-monooxygenase (Photinus pyralis) (UniProt P08659). Put plainly: Primary firefly luciferase (FLuc) qHTS assay for identification of artifact compounds. (AID 1845220). Also: nearly all actives have a fitted effect of over 60% in size. The settings on record: outcome: dose series up to 54.1 µM. In a few lines:
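D-luciferin and ATP (10 uM each, final) in Tris acetate buffer pH 7.6 were incubated with compounds for 15 min at room temperature. The reaction was started with 10 nM Photinus pyralis luciferase and luminescence read after 5 min. Percent inhibition was fitted to a 4-parameter Hill equation.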
A general note: In qHTS, concentration-response curves come from the screen itself.

Assay [7] in a line: Primary fluorescence-based thiol-reactive (MSTI) qHTS assay for identification of artifact compounds. (AID 1845221).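 Also: series mostly up to about 54 µM; thiol-reactive compounds lower the probe fluorescence signal; nearly all actives have a fitted effect of over 65% in size.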 In a few lines:
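MSTI probe at 4 uM final in 2% DMSO/PBS pH 7.4; compounds, 1 h at room temperature in dark. Fluorescence Ex/Em 525/598 nm, normalised to Acetyl-MSTI and MSTI, fitted to 4-parameter Hill.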

The test system of assay [8] is Nanoluciferase (engineered Oplophorus gracilirostris luciferase). Put plainly: Primary Nanoluciferase (NLuc) qHTS assay for identification of artifact compounds. (AID 1845222). Also: series mostly up to about 54 µM. In a few lines: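 Diluted conditioned medium from NLuc-expressing S16 cells treated with compounds for 15 min at room temperature, then Nano-Glo substrate added; luminescence read after 5 min. Percent inhibition versus no-enzyme and DMSO controls fitted to 4-parameter Hill equation.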

A short description of assay [9]: Primary redox qHTS assay for identification of artifact compounds. (AID 1845223). In a few lines: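 Redox-cycling detection via DTT (250 uM final) oxidation coupled to Amplex Red (25 uM)/HRP (250 mU/mL) in HBSS. 15 min preincubation plus 30 min after DTT, room temperature. Ex/Em 525/598 nm; 4-parameter Hill fit against DMSO and 10 uM DA3003.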
Assay [10] can be described thus: Quantitative High-Throughput drug screen in 47 multiple myeloma cell lines against the NCATS MIPE library collection: ARD_JJKsccE7 cell viability assay (AID 1918929; also: potency is read from the fitted curve at half-maximal effect). The essentials: as §1

Records with an inconclusive call do not appear. Activity calls are given as the source filed them. Calls follow the shape of the dose curve; as a rule, active = well fitted curve in the direction sought with a large enough effect; inconclusive = small, poorly fitted or top-dose-only effect, or another doubt; inactive = no such curve, though single readings can be large; an effect the other way counts as inactive or inconclusive.

`CCCC(C)(COC(N)=O)COC(=O)NC(C)C` (configuration not stated): the Potency entry in assay [1], in assay [2], in [3] and in [4] was “inactive” in each case.

`Fc1ccc(C(OCCN2CCN(CCCc3ccccc3)CC2)c2ccc(F)cc2)cc1`: the Potency is 20900 nM (active) in assay [5], 8330 nM (active) in [1] and 20900 nM (active) in [3]. In addition, the Potency result in assay [2] and in assay [4] was “inactive” each time.

For `CNC(=O)c1ccc(N2C(=S)N(c3ccc(C#N)c(C(F)(F)F)c3)C(=O)C23CCC3)cc1F`, the compound was classed as inactive in assay [6], in assay [7], in [8] and in assay [9]. Also, the Potency result in assay [5] and in assay [3] was “inactive” each time. The Potency in assay [1] is 4180 nM (active); in assay [2], 2640 nM (active); in assay [10], 16600 nM (active); in [4], 18700 nM (active).

As for `CNCC(O)c1ccc(O)cc1` (configuration not stated), the Potency result in [5], in assay [1], in assay [2], in assay [3], in assay [10] and in [4] was “inactive” throughout.

For the compound `O=P1(NCCCl)OCCCN1CCCl` (configuration not stated), the Potency in assay [5] was 16600 nM (active); in assay [2], 5900 nM (active).

For `Cc1cc(SCc2sc(-c3ccc(C(F)(F)F)c(F)c3)nc2C)ccc1OCC(=O)O`, the outcome in assay [7] and in [8] was inactive. Further, the Potency result in [5] was “inactive”.

Take `CN(C)CCc1ccc(O)cc1`: the Potency entry in assay [5], in assay [1], in assay [2], in [10] and in assay [4] was “inactive” throughout.

For `Cn1cc(C2=C(c3cn(C4CCN(Cc5ccccn5)CC4)c4ccccc34)C(=O)NC2=O)c2ccccc21`, the Potency in assay [5] was 16600 nM (active); in assay [1], 5900 nM (active); in assay [2] it was 935 nM (active); in [10], 9350 nM (active); in [4], 5900 nM (active).

With `CNC(=O)N1N=C(c2ccc(N)cc2)c2cc3c(cc2CC1C)OCO3` (configuration not stated), the call in assay [6], in assay [8] and in assay [9] was inactive. In addition, the Potency in [1] was 1480 nM (active); in assay [2] it was 1870 nM (active); in assay [10] it was 2350 nM (active).

For the compound `COc1ccc(C(CN(C)C)C2(O)CCCCC2)cc1` (configuration not stated), the Potency entry in assay [5], in assay [1], in assay [3], in assay [10] and in [4] was “inactive” each time.

In the case of `Cc1cccc(C)c1NC(=O)CN1CCCC1=O`, the Potency entry in assay [1], in assay [3], in assay [10] and in assay [4] was “inactive” throughout.

As to `C[C@@H]1[C@@H](CC(C[C@H]2O[C@@H]3O[C@]4(C)CC[C@@H]5[C@H](C)CC[C@@H]([C@H]2C)[C@@]35OO4)C[S+](=O)([O-])c2ccc(COC(=O)N(C)C)cc2)O[C@@H]2O[C@]3(C)CC[C@H]4[C@H](C)CC[C@@H]1[C@@]24OO3` (some centres not stated), the Potency in [5] is 209 nM (active); in [1], 235 nM (active); in [2] it was 118 nM (active); in assay [3], 93.5 nM (active); in [10] it was 118 nM (active); in [4], 41.8 nM (active).

On to `C[C@@H]1O[C@@H](O[C@H]2C[C@@H](O)[C@]3(CO)[C@H]4[C@H](O)C[C@]5(C)[C@@H](C6=CC(=O)OC6)CC[C@]5(O)[C@@H]4CC[C@]3(O)C2)[C@H](O)[C@H](O)[C@H]1O`, for which the compound was called inactive in [6], in [7], in [8] and in assay [9]. Moreover, the Potency in assay [5] was 9.3 nM (active); in assay [1], 29.6 nM (active); in assay [2] it was 9.3 nM (active); in [3] it was 41.8 nM (active); in assay [10] it was 14.8 nM (active); in [4], 37.2 nM (active).

Turning to `O=c1[nH]c2ccccc2n1C1CCN(CCCC(c2ccc(F)cc2)c2ccc(F)cc2)CC1`, the compound was called inactive in assay [6], in assay [7], in [8] and in [9].

For `CC(O)(CS(=O)(=O)c1ccc(F)cc1)C(=O)Nc1ccc(C#N)c(C(F)(F)F)c1` (configuration not stated), the compound was classed as inactive in [6], in assay [7], in assay [8] and in assay [9]. Besides, the Potency in assay [1] is 296 nM (active); in [2], 662 nM (active); in [10], 1660 nM (active); in [4], 2090 nM (active).

For `CN(C)[C@@H]1C(=O)C(C(N)=O)=C(O)[C@@]2(O)C(=O)C3=C(O)c4c(O)cccc4[C@@](C)(O)[C@H]3C[C@@H]12`, the Potency entry in assay [1], in assay [2], in [10] and in assay [4] was “inactive” in each case. The Potency in [3] was 16600 nM (active).

For the compound `CC(C)CC(N(C)C)C1(c2ccc(Cl)cc2)CCC1` (configuration not stated), the Potency result in [2], in assay [3], in assay [10] and in assay [4] was “inactive” in each case.

For the origin of these results see PubChem BioAssay (NCATS).
